An excerpt weighted towards active compounds, which were near 9.2% of everything screened.
FLuc modulator = counter-screen for miR-21 project: firefly luciferase inhibitors or activators; P08659; purified FLuc, Km substrates, luminescence inhibition; Potency, µM (top dose mostly 57.5 µM), inactives show at the highest dose activity change, negative = inhibition, most hits filed as inhibitors; actives 6.9% (n = 360,000); AID 588342;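 note: plate controls were vehicle for no effect and reference inhibitor for full effect; nearly all actives have a fitted effect of over 55% in size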
Target sequence (P08659 whole entry, looked up): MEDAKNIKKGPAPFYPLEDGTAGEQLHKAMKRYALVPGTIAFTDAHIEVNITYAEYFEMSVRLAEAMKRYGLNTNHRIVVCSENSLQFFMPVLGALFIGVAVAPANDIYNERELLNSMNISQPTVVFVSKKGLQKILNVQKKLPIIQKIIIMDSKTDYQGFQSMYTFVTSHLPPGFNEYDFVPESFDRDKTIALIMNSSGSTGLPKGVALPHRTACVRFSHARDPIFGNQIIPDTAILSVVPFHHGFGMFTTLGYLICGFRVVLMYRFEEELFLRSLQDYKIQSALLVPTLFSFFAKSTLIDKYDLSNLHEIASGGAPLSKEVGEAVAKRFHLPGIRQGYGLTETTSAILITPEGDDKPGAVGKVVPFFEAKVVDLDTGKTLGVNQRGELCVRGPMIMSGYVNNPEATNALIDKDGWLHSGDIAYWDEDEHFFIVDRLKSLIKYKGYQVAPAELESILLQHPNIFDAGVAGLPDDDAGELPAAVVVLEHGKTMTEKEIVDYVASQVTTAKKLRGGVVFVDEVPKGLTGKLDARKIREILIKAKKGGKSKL
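Purified P. pyralis luciferase, 10 nM final, with Km-level 10 uM D-luciferin and 10 uM ATP in 50 mM Tris acetate pH 7.5, 10 mM Mg acetate, 0.01% Tween-20, 0.05% BSA; 6-point qHTS titration about 60 µM downward; luminescence read.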
Rab9 promoter act = activates the Rab9 promoter | Huh7 Rab9 promoter-luciferase reporter, luminescence, 24 h | Potency, µM (highest dose often 9.22 µM), for inactives: top-dose activation, negative = inhibition, hits mostly activators | actives 2.8% (n = 320,000); note: % of control where 0% means no effect; nearly all actives have a fitted effect of over 60% in size
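Cell-based reporter: Huh7 stable for Rab9 promoter-driven luciferase, plated in reduced-serum medium with 10% FBS at 1500 cells/well, compound-treated 24 h at 37 °C, luminescence read after 10 min reagent.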
NPC1 promoter act = NPC1 promoter activation; Huh7 NPC1 promoter luciferase reporter, 24 h; Potency, µM (highest dose often 9.22 µM), for inactives: top-dose activation, most hits filed as activators; actives 2.4% (n = 320,000); AID 485313; note: % of control where 0% means no effect; nearly all actives have a fitted effect of over 60% in size
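NPC1 promoter–luciferase Huh7 cells; 24 h compound; luminescence.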
ELG1 DNA repair = inhibitors of ELG1-dependent DNA repair in HEK293T cells | HEK293T ELG1-luciferase reporter, luminescence, 16 h; DNA damage induced by 5-fluorouridine | Potency, µM (highest dose often 46.1 µM), without a hit: top-dose activity change, negative = inhibition, usual class: inhibitors | actives 2.3% (n = 330,000) | AID 504467; note: % is set by controls: 0 for no effect and ±100 for the full control effect; nearly all actives have a fitted effect of over 55% in size
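Overnight (16 hr) co-exposure of 2,000 cells/well to 5-fluorouridine and compound at 37 °C preceded detection. Luciferase was quantified via ONE-Glo luminescence; loss of signal denotes inhibition.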
ELG1 genotoxic = induces genotoxicity in HEK293T cells with luciferase-tagged ELG1; HEK293T ELG1-luciferase reporter, luminescence, 16 h; Potency, µM (titrated, usually from 46 µM), without a hit: top-dose activity change, positive = activation, hits mostly activators; actives 1.3% (n = 330,000); AID 504466; note: % of control where 0% means no effect; nearly all actives have a fitted effect of over 60% in size
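DMSO vehicle served as control against compound-treated ELG1-luciferase HEK293T cells; exposure lasted 16 hr at 37 °C and 5% CO2, followed by ONE-Glo luminescence detection after 30 min.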
SMN2 splice enh = SMN2 splice variant enhancement. HEK293 SMN2-luciferase splicing reporter, luminescence, 30-36 h. actives 2.8% (n = 210,000). Potency, µM (series often up to 46.1 µM), for inactives: top-dose activity change, positive = activation, hits mostly activators. AID 1458; note: % of control where 0% means no effect; nearly all actives have a fitted effect of over 55% in size
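HEK293 cells carry an SMN2 minigene-luciferase reporter in which exon 7 inclusion puts luciferase in frame. Cells were seeded at 2000 cells/well, attached for 10-12 hours, then exposed to compounds for 30-36 hours at 37C before ONE-Glo luminescence.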
* marks the source's active call; other numbers are inactive results; ? = inconclusive; nt = no result shown; [ ] = dose if it differs, or a comment. Calls come from the whole dose curve; as a rule, active = well fitted curve in the direction sought with a large enough effect; inconclusive = small, poorly fitted or top-dose-only effect, or another doubt; inactive = no such curve, though single readings can be large; an effect the other way counts as inactive or inconclusive. Potency is the fitted concentration of half-maximal effect.

SMILES	FLuc modulator	Rab9 promoter act	NPC1 promoter act	ELG1 DNA repair	ELG1 genotoxic	SMN2 splice enh
COc1cc(/C=N/n2c(-c3ccc4c(c3)NC(=O)CO4)csc2=Nc2cccc(C)c2)ccc1O	?	-2.8%	-1.8%	14.6µM*	-11.6%	-12.5%
Cc1cccc(NC(=O)C2CCN(S(=O)(=O)c3c(C)noc3/C=C/c3ccco3)CC2)n1	4.8%	-33.6%	-13.5%	13µM*	-6.0%	-45.0%
COc1ccc(CC(=O)Nc2ccc(F)c(Cl)c2)cc1S(=O)(=O)N1CCOCC1	0.1%	-5.7%	-0.1%	?	1.4%	nt
COc1ccc(-c2cc(C(=O)N3CC(C)CC(C)C3)c3ccccc3n2)cc1 (stereo not drawn)	?	-5.4%	1.9%	-0.6%	-1.0%	nt
O=C(COC(=O)c1ccc(Br)cc1)Nc1cccnc1Cl	-3.3%	-3.6%	-1.4%	11.3%	4.4%	nt
Cc1nc(SCC(=O)NCC2CCCO2)c2cc(-c3ccccc3)sc2n1 (stereo not drawn)	nt	28.1%	-2.2%	7.3%	-0.3%	nt
CC1CCCCN1Cc1c(O)ccc2c(=O)c(-c3nc4ccccc4s3)c(N)oc12 (stereo not drawn)	12µM*	-7.5%	2.1%	8.8%	1.6%	13.9%
C=CCn1c(C)cc(C(=O)CN2NS(=O)(=O)c3ccccc3C2=O)c1C	1.69µM*	?	18.1%	?	20.6µM*	-15.2%
Cc1cc(C)cc(OCC(=O)Nc2cccc(-c3nnc(-c4ccco4)o3)c2)c1	1.4%	-2.2%	11.4%	20.6µM*	-50.2%	13.3%
Cc1ccc2c(c1C)NC(=O)C21N2CCCC2C(C(=O)c2ccc3ccccc3c2)C12C(=O)Nc1ccccc12 (stereo not drawn)	9.53µM*	12.3%	0.3%	-6.5%	-7.8%	nt
CCCCn1c(=O)n(C)c(=O)c2c(C(F)(F)F)cc(-c3ccncc3)nc21	-1.3%	-5.4%	-0.7%	14.6µM*	-6.0%	21.2%
CCC(=O)c1ccc(N2CCCC2)c(F)c1	16.9µM*	29.4%	9.2%	?	11.9%	11.6%
C/C(=N\NC(=O)COc1ccccc1)c1ccc(O)cc1	?	20.7%	17.6%	?	9.0%	nt
Fc1ccc(-c2noc(-c3ccc4c(c3)CCO4)n2)cc1	0.536µM*	0.398µM*	?	?	?	nt
c1ccc(Oc2ccc(-c3ccnc4ncnn34)cc2)cc1	-10.9%	-12.0%	-0.9%	?	10.3%	1.2%
Cn1c(/N=C/c2c(O)ccc3ccccc23)nc2ccccc21	?	0.0%	-1.6%	?	15.6%	-19.0%
CCCN1Cc2cccc(C(=O)Nc3ccc(C)cc3)c2C1=O	-14.5%	-1.3%	-3.2%	21.8%	-7.1%	-4.1%
O=C(Cn1c(=O)n(Cc2ccco2)c(=O)c2cccnc21)Nc1ccccc1F	5.9%	nt	nt	nt	nt	-5.0%
COc1ccccc1NC(=O)N1CCN(c2cc(-c3ccccc3)nc3ncnn23)CC1	2.1%	-14.7%	-4.0%	13µM*	-13.7%	-36.8%
CN(CC(=O)Nc1cccc(F)c1)C(=O)c1cc(-c2ccco2)nc2ccccc12	?	-5.0%	-5.5%	?	-24.2%	nt
CCC(=O)Oc1ccc(C(=O)Nc2cccc(NC(=O)c3ccco3)c2)cc1	?	-2.2%	-0.5%	-1.7%	-9.1%	nt
COc1cc(OC)cc(-c2nc3ccccc3c(=O)o2)c1	?	-6.5%	-2.7%	1.2%	-4.8%	-13.2%
COc1cc2c(cc1NC(=O)COc1ccc(Br)c(C)c1)oc1ccccc12	-0.2%	nt	nt	nt	nt	-8.6%
CCOC(=O)c1ccc(NC(=O)CSc2cc(-c3ccccc3)nc(C)n2)cc1	-14.0%	nt	nt	nt	nt	nt
COc1ccc(-n2c(=S)[nH]c3cc(C(=O)Nc4ccccc4OC)ccc3c2=O)c(OC)c1	1.9%	-2.3%	-10.8%	16.4µM*	-17.9%	nt
SMILES	FLuc modulator	Rab9 promoter act	NPC1 promoter act	ELG1 DNA repair	ELG1 genotoxic	SMN2 splice enh
Cc1ccccc1-c1ccc(/C=C2/SC(N3CCOCC3)=NC2=O)o1	?	-8.9%	-5.4%	8.2µM*	-2.3%	nt
O=C(CN1Cc2ccccc2C1=O)Nc1ccc2c(c1)OCCO2	23.9µM*	?	29.9%	?	4.7%[9.26 µM]	nt
CN(C)c1ccc(/C=N\NC(=S)SCN2C(=O)C3CCC(C)(C2=O)C3(C)C)cc1 (stereo not drawn)	8.49µM*	10.1%	4.1%	?	1.0%	-8.4%
COc1ccc(NC(=O)CN(C)CC(=O)Nc2ccc3c(c2)CCC3)cc1	-1.2%	1.5%	-7.5%	-4.4%	-1.6%	-7.7%
CCN(CC)S(=O)(=O)c1ccc(N2CCOCC2)c(NC(=O)COc2ccc(OC)cc2)c1	?	-5.3%	-7.6%	18.3µM*	-3.0%	nt
COc1ccc(CNS(=O)(=O)c2ccc(C(=O)N(C)C)s2)cc1	-5.6%	nt	nt	nt	nt	nt
COc1cc(-c2nc3ccccn3c2/N=C/c2ccc(F)cc2)ccc1O	?	15.7%	0.0%	26.6%	6.0%	3.3%
Nc1ccc2oc(-c3ccccc3Cl)cc(=O)c2c1O	6.75µM*	3.98µM*	3.16µM*	?	16.4µM*	11.2µM*
C#CCSc1nc2sc3c(c2c(=O)n1-c1cccc(OC)c1)CCN(C(C)=O)C3	-13.1%	nt	nt	nt	nt	-2.1%
CN(C)/C=C/C(=O)c1cnc(-c2ccccc2Cl)s1	9.53µM*	1.26µM*	2µM*	?	?	12.6µM*
CN(CC(=O)Nc1ccc(F)c(F)c1F)C(=O)CCc1nc2sc3c(c2c(=O)[nH]1)CCCC3	2.4%	-1.5%	-3.5%	-4.3%	1.6%	nt
COc1ccc(NC(=O)c2cc(-c3ccco3)on2)cc1OC	-4.8%	1.8%	1.7%	?	?	nt
COc1cccc(NC(=O)CN(C)CC(=O)Nc2ccc(C)c([N+](=O)[O-])c2)c1	4.6%	-9.3%	-4.0%	18.3µM*	-23.8%	nt
Cc1cc(C(=O)COc2cccnc2[N+](=O)[O-])c(C)n1-c1ccccc1	2.69µM*	-2.5%	2.5%	?	7.2%	-42.6%
Cc1cc(OCC(=O)Nc2ccncc2)c(C)cc1Br	?	-2.9%	0.6%	-13.4%	0.4%	13.9%
O=C(N/N=C/c1cn(-c2ccccc2)nc1-c1ccc(F)cc1)c1ccc2c(c1)OCO2	4.26µM*	-0.4%	4.1%	?	-2.6%	7.7%
Cc1ccc2nc(CSc3nc(C)ccc3C#N)[nH]c2c1	0.536µM*	0.562µM*	?	?	11.4%	2.51µM*
Cc1ccc(C)c(Cn2ncc3ccccc32)c1	0.8%	0.2%	5.5%	3.2%	-1.8%	nt
CCOc1cc(/C=N/NC(N)=O)cc(Br)c1OCc1ccccc1	-0.5%	-0.9%	-5.5%	3.1%	0.0%	-4.8%
